From PubChem BioAssay (NCATS)
A number with no mark means an inactive call. Records with an inconclusive call do not appear. A call without a number means that no potency is given here. The source made the active and inactive calls. Unless noted, calls come from the whole dose curve; as a rule, active = well fitted curve in the direction sought with a large enough effect; inconclusive = small, poorly fitted or top-dose-only effect, or another doubt; inactive = no such curve, though single readings can be large; an effect the other way counts as inactive or inconclusive.

Legend:
[1] = biological target: Lysosomal acid glucosylceramidase (Homo sapiens) (UniProt P04062); assay: Glucocerebrosidase-p2 (AID 348; in the data active = potency below about 10 µM; note: potency is the fitted concentration of half-maximal effect); conditions: purified GBA, blue fluorogenic substrate, 40 min
Procedure, shortened: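 Normal human glucocerebrosidase (0.2 nM) with blue fluorogenic substrate (80 uM final) in citrate/phosphate pH 5.9 with 10mM sodium taurocholate, 0.01% tween-20; 40 min RT, NaOH/glycine stop; fluorescence Ex 365/Em 440; AC50 from a titration from 0.6 nM upwards.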

[2] = AP1 Signaling Pathway (AID 357; active = well fitted curve in either direction with a large enough effect, not every such curve was filed as active;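 note: ME-180 reporter cells stimulated with EGF at its EC50 level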); conditions: ME-180 AP-1-bla reporter, EGF-induced, beta-lactamase ratio, 5 h; at 7.69 µM (top of the series) unless noted
Procedure, shortened: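 Modulation of EGF-driven AP-1 transcription was assessed with a beta-lactamase reporter in ME-180 cells. Compound and EC50 EGF were co-incubated 5 hours at 37 °C before 2.5-hour CCF4 loading at room temperature and dual-emission reading.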

[3] = NFAT Signaling Pathway (AID 444; active = well fitted curve in either direction with a large enough effect, not every such curve was filed as active;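 note: carbachol stimulus at about its EC50 of 1 µM final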); conditions: Jurkat NFAT-bla M1, carbachol, beta-lactamase ratio, 5 h; at 7.69 µM (top of the series) unless noted
Procedure, shortened: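 Read-out: CCF4 FRET ratio (460 nm/530 nm) after 1 h RT dye loading, used for %activity and AC50 from titration series. Cells: Jurkat NFAT-β-lactamase/M1 line, treated with compound plus 1 uM carbachol for 5 h, 37 °C.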

[4] = biological target: Glucocorticoid receptor (Homo sapiens) (UniProt P04150); assay: GR-GFP Redistribution (AID 450;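 active = compounds whose dose series gives a full or clear partial fitted curve of increased nuclear translocation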; note: potency is the fitted concentration of half-maximal effect); conditions: U2OS GR-GFP nuclear translocation, laser cytometry, 2 h
[5] = biological target: Glucocorticoid receptor (Homo sapiens) (UniProt P04150); assay: GR-EFC Redistribution (AID 451; calls by dose curve; note: potency is the fitted concentration of half-maximal effect); conditions: CHO-K1 GR-EFC translocation, beta-gal luminescence, 2 h
Procedure, shortened: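 Translocation of GR-ED fusion to nuclear EA restores b-gal, read by luminescence after 1 h room-temperature detection. Engineered CHO-K1 biosensor cells, 1,000/well, exposed 2 h at 37 C to titrations up to 46 uM final.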

[6] = biological target: Mitogen-activated protein kinase 10 (Mus musculus) (UniProt Q61831); assay: JNK3 AlphaScreen Assay (AID 530; active = well fitted curve in either direction with a large enough effect, not every such curve was filed as active;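 note: kinase came from lysate of stimulated human HepG2 cells; signal reports phosphorylation of biotinylated GST-cJun 1-79 at Ser73 with 10 µM ATP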); conditions: JNK3 lysate, c-Jun phosphorylation; series mostly up to 57.1 µM
Procedure, shortened: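 Kinase buffer: 20 mM Tris-HCl pH 7.6, 10 mM MgCl2, 1 mM DTT, 0.1 mM Na3VO4, 0.01% Tween-20; ATP 10 uM. Substrate biotin-GST-cJun(1-79), enzyme from activated HepG2 lysates. Detection by Ser73 phospho-antibody AlphaScreen.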

[7] = biological target: 3',5'-cyclic-AMP phosphodiesterase 4B (Homo sapiens) (UniProt Q07343); assay: qHTS Assay for Inhibitors of PDE-IV (AID 607; active = well fitted activation curve with a large enough effect in the main read-out, with a control signal flat, not every such curve was filed as active); conditions: HEK293 ACTOne CNG channel cells, membrane potential fluorescence; series mostly up to 22.9 µM
Procedure, shortened: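 ACTOne HEK293 cells carry a modified cAMP-gated CNG channel and express endogenous PDE4; plated 1000 cells/well, compounds up to 22.9 uM final. Membrane-potential dye fluorescence (ex 535/em 590) was read; parental cells received 10 uM forskolin + 100 uM RO 20-1724.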

[8] = biological target: Cytochrome P450 2C9 (Homo sapiens) (UniProt P11712); assay: qHTS Assay for Inhibitors and Substrates of Cytochrome P450 2C9 (AID 883); conditions: recombinant CYP2C9, luciferin-H luminescence, 60 min; series mostly up to 57.1 µM; note: nearly all actives have a fitted effect of over 60% in size
Procedure, shortened: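 Inhibition of CYP2C9 is scored as loss of luminescence, with 57uM sulphaphenazole defining 100% inhibition. Substrate Luciferin-H is used at 100uM, equal to its KM; enzyme at 10nM in 25mM KPO4, 60 min at 37C with NADPH regeneration.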

[9] = biological target: Dual specificity protein kinase CLK4 (Homo sapiens) (UniProt Q9HAZ1); assay: qHTS Assay for Inhibitors of CDC-like Kinase 4 (Kinase-Glo Assay) (AID 1770); conditions: recombinant Clk4, Kinase-Glo ATP depletion luminescence; series mostly up to 66.7 µM; note: nearly all actives have a fitted effect of over 65% in size; note: potency is the fitted concentration of half-maximal effect
Procedure, shortened: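 Readout: Kinase-Glo luminescence from ATP left after a 4.5 h room-temperature reaction of 25 nM Clk4 with 100 uM RS peptide and 1 uM ATP (final). Buffer: 25 mM Tris pH 7.5, 10 mM MgCl2.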

[10] = biological target: Dual specificity protein kinase CLK4 (Homo sapiens) (UniProt Q9HAZ1); assay: qHTS Assay for Inhibitors of CDC-like Kinase 4 (ADP-Glo Assay) (AID 1771); conditions: recombinant CLK4, ADP-Glo luminescence; series mostly up to 80 µM; note: nearly all actives have a fitted effect of over 70% in size; note: potency is the fitted concentration of half-maximal effect
Procedure, shortened: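 In this ADP-Glo format, 1 uM ATP and 100 uM RS peptide served as substrates for 25 nM Clk4 in Mg2+/EGTA/DTT/Triton buffer; reactions ran 1 hr at room temperature before luminescent ADP quantification.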

[11] = biological target: Dual specificity protein kinase CLK4 (Homo sapiens) (UniProt Q9HAZ1); assay: qHTS Assay for Inhibitors of CDC-like Kinase 4 (ADP-FP Assay) (AID 1795); conditions: Transcreener ADP fluorescence polarization; series mostly up to 50 µM;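 note: recombinant human CLK4 phosphorylating RS repeat peptide at 1 µM ATP; nearly all actives have a fitted effect of over 60% in size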
Procedure, shortened: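 FP readout: Orange Transcreener ADP2 tracer (4 nM) plus ADP antibody, read after 30 min at room temperature. Kinase step: 6.25 nM Clk4, 100 uM RS peptide, 1 uM ATP, pH 7.5, 1 h.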

[12] = biological target: Ubiquitin carboxyl-terminal hydrolase 1 (Homo sapiens) (UniProt O94782); assay: Inhibitors of USP1/UAF1: Pilot qHTS (AID 504865); conditions: purified USP1/UAF1, Ub-rhodamine cleavage fluorescence; series mostly up to 54.9 µM;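 note: rhodamine fluorescence freed from ubiquitin-rhodamine substrate followed over time; top concentration of the series differs between compounds; nearly all actives have a fitted effect of over 35% in size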
Procedure, shortened: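 1nM USP1/UAF1 + cpd, 15 min RT; start w/ Ub-Rho 150nM final; kinetic FL 480/540 nm, 6 reads q60 s. Buffer 50mM HEPES pH 7.8, 0.5mM EDTA, 1mM TCEP, 0.01% Tween-20, 0.1 mg/ml BSA.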

[13] = Primary qHTS for small molecule stabilizers of the endoplasmic reticulum resident proteome: Secreted ER Calcium Modulated Protein (SERCaMP) assay (AID 1508630); conditions: SH-SY5Y GLuc-SERCaMP (Gaussia luciferase released on ER calcium loss) secretion, thapsigargin, luminescence; series mostly up to 38.4 µM
Procedure, shortened: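 The SH-SY5Y reporter protocol was run at 3 concentrations up to 38.3 uM (primary) or 11 concentrations (follow-up): 16 h compound, 100 nM thapsigargin for 4 h, then extracellular luciferase luminescence.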

[14] = biological target: Cytochrome P450 1A2 (Homo sapiens) (UniProt P05177); assay: p450-cyp1a2 (AID 410; calls by dose curve; note: potency is the fitted concentration of half-maximal effect); conditions: recombinant CYP1A2, luciferin-ME demethylation, luminescence; series mostly up to 57 µM
Procedure, shortened: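 Read-out is luminescence from luciferin produced by CYP1A2 demethylation of Luciferin-ME (100uM, at Km). Detection reagent stopped the 60 min NADPH-dependent reaction; signals were normalized to 57 uM furafylline.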

[15] = biological target: Cytochrome P450 3A4 (Homo sapiens) (UniProt P08684); assay: qHTS Assay for Inhibitors and Substrates of Cytochrome P450 3A4 (AID 884); conditions: recombinant CYP3A4, Luciferin-PPXE luminescence; series mostly up to 57.1 µM; note: nearly all actives have a fitted effect of over 50% in size; note: potency is the fitted concentration of half-maximal effect
Procedure, shortened: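 Luminescent readout of luciferin produced by CYP3A4 (20 nM) dealkylation of Luciferin-PPXE, 25 uM (its KM). NADPH-driven reaction ran 60 min at RT after 10 min compound preincubation; data scaled to 57 uM ketoconazole as 100% inhibition.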

[16] = biological target: Cytochrome P450 2C19 (Homo sapiens) (UniProt P33261); assay: qHTS Assay for Inhibitors and Substrates of Cytochrome P450 2C19 (AID 899); conditions: recombinant CYP2C19, luciferin-H EGE luminescence; series mostly up to 57.1 µM; note: nearly all actives have a fitted effect of over 60% in size; note: potency is the fitted concentration of half-maximal effect
Procedure, shortened: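 5nM enzyme + 10uM Luciferin-H EGE (=KM), 50mM KPO4; cpd pin-transferred, 10 min 37C; NADPH regen, 60 min 37C; stopped w/ luciferin detection reagent, 20 min; luminescence. Normalized to 57uM ketoconazole (AC100).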

[17] = qHTS Assay for Identification of Small Molecule Agonists for Hypoxia Response Element Signaling Pathway (AID 914; active = well fitted activation curve with a large enough effect in the signal ratio, with a control signal flat, not every such curve was filed as active; the % refers to the signal ratio; note: potency is the fitted concentration of half-maximal effect); conditions: ME-180 HRE-bla reporter, beta-lactamase ratio, CoCl2, 17 h; activation: active compounds read high
Procedure, shortened: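 In Opti-MEM containing 0.5% dialyzed FBS and 10 mM HEPES, ME-180 HRE-bla cells received a compound titration and EC50 CoCl2. They were incubated 17 hours, then CCF4-loaded 2.5 hours at room temperature before ratio reading.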

[18] = Stat Signaling Pathway (AID 446; active = well fitted curve in either direction with a large enough effect, not every such curve was filed as active;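 note: ME-180 cervical cancer cells given 40 pM IL-6 alongside compound; SIE-controlled beta-lactamase reporter measured as 460/530 nm FRET emission ratio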); conditions: ME-180 (cervical carcinoma) SIE beta-lactamase reporter, IL-6 stimulated, 5 h; at 7.69 µM (top of the series) unless noted
Procedure, shortened: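 Compound effects on IL-6-induced STAT reporter activity were measured in ME-180 cells. After overnight culture, cells were co-treated with 40 pM IL-6 for 5 hrs before beta-lactamase substrate loading at room temperature.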

[19] = biological target: Cytochrome P450 3A4 (Homo sapiens) (UniProt P08684); assay: qHTS Assay for Activators of Cytochrome P450 3A4 (AID 885); conditions: recombinant CYP3A4, Luciferin-PPXE luminescence, 60 min; series mostly up to 57.1 µM; note: nearly all actives have a fitted effect of over 65% in size
Procedure, shortened: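 CYP3A4 activity: Luciferin-PPXE O-dealkylation, 25uM substrate, 200mM KPO4, RT throughout. Read-out is luciferase luminescence; higher values reflect activation.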

[20] = biological target: Cytochrome P450 2D6 (Homo sapiens) (UniProt P10635); assay: qHTS Assay for Inhibitors and Substrates of Cytochrome P450 2D6 (AID 891); conditions: recombinant CYP2D6, luciferin-ME EGE luminescence; series mostly up to 57.1 µM; note: potency is the fitted concentration of half-maximal effect; nearly all actives have a fitted effect of over 60% in size
Procedure, shortened: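 Luminescent read-out of luciferin formed by 5 nM human CYP2D6 demethylating 30 uM Luciferin-ME EGE (Km level) over 60 min at room temperature after NADPH regeneration addition. Data normalized to full inhibition by 1.43 uM quinidine.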

Ubiquitin carboxyl-terminal hydrolase 1 (Homo sapiens), sequence (O94782 whole entry, looked up): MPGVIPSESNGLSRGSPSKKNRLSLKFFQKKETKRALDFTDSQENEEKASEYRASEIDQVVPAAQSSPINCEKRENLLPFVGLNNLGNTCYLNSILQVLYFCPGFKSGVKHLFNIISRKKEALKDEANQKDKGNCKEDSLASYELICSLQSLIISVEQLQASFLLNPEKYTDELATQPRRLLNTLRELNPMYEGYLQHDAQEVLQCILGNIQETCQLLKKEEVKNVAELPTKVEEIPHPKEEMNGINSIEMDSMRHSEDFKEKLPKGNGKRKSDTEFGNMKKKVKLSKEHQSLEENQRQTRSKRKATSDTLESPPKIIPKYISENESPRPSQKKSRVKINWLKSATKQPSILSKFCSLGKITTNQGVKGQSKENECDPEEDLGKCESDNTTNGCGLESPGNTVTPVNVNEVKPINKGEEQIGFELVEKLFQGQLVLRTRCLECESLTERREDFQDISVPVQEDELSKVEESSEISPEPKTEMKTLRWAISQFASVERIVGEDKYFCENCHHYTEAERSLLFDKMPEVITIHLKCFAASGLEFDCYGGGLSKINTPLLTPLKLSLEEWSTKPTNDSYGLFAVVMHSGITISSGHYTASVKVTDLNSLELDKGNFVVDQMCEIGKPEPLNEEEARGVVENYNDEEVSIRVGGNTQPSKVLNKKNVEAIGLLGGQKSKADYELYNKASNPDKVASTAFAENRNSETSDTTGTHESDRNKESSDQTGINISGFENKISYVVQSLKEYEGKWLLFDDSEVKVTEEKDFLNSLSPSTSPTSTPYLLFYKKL
Lysosomal acid glucosylceramidase (Homo sapiens), sequence (P04062 whole entry, looked up): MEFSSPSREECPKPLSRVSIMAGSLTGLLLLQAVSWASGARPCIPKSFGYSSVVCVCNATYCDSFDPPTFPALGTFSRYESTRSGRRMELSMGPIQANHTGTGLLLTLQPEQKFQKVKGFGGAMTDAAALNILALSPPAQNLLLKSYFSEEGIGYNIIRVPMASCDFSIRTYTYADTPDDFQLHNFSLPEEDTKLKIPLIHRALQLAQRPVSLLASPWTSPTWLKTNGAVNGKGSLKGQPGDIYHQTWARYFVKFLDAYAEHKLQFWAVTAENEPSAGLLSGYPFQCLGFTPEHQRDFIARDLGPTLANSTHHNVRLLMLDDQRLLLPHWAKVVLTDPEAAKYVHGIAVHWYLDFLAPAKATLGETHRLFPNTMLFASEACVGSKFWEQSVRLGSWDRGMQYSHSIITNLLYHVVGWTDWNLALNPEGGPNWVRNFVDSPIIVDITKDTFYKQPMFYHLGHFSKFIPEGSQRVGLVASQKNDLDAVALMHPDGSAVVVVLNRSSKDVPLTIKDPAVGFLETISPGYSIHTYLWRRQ
3',5'-cyclic-AMP phosphodiesterase 4B (Homo sapiens), sequence (Q07343 whole entry, looked up): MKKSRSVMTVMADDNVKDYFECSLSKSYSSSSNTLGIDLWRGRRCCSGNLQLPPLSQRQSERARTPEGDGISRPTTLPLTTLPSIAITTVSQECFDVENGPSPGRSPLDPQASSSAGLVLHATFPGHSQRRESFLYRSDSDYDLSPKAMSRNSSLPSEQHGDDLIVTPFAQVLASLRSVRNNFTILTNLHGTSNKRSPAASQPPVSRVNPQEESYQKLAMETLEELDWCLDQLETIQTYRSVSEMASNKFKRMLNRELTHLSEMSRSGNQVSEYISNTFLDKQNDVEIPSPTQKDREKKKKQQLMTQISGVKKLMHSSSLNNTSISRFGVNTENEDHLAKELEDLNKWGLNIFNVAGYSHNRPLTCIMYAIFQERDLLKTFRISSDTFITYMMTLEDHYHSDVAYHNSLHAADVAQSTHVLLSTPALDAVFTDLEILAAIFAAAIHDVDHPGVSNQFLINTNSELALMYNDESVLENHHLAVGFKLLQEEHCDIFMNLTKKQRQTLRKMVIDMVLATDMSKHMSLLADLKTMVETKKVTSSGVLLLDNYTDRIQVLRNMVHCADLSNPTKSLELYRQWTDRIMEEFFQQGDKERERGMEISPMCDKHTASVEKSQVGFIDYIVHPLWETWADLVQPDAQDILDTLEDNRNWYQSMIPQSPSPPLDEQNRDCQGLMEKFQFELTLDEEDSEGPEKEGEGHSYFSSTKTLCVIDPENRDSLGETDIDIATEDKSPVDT
Cytochrome P450 1A2 (Homo sapiens), sequence (P05177 whole entry, looked up): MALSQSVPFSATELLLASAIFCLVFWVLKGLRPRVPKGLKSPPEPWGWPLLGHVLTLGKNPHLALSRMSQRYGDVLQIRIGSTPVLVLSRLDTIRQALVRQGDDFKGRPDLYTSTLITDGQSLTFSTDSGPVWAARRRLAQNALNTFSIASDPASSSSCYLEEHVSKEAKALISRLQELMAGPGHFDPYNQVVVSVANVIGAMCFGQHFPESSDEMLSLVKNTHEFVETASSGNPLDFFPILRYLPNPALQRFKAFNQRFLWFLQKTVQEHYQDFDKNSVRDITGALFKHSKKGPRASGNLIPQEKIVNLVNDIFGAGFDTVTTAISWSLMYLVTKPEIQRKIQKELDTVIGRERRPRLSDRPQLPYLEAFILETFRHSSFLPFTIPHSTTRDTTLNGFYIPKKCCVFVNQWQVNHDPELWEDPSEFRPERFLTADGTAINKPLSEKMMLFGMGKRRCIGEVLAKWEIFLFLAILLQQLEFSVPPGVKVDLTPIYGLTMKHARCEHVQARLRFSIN
Dual specificity protein kinase CLK4 (Homo sapiens), sequence (Q9HAZ1 whole entry, looked up): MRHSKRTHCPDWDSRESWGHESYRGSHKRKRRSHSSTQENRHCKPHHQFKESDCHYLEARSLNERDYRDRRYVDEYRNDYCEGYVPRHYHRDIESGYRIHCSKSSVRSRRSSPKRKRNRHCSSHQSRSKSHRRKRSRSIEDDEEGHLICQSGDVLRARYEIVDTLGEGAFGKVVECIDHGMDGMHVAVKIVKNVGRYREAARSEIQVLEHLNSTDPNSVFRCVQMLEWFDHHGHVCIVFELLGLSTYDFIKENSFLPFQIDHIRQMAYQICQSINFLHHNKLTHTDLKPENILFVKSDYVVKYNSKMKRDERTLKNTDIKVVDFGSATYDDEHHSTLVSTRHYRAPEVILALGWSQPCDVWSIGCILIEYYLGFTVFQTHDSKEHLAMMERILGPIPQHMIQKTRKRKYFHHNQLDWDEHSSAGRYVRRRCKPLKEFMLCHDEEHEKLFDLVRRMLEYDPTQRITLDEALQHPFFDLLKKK
Glucocorticoid receptor (Homo sapiens), sequence (P04150 whole entry, looked up, the tested form may be a part): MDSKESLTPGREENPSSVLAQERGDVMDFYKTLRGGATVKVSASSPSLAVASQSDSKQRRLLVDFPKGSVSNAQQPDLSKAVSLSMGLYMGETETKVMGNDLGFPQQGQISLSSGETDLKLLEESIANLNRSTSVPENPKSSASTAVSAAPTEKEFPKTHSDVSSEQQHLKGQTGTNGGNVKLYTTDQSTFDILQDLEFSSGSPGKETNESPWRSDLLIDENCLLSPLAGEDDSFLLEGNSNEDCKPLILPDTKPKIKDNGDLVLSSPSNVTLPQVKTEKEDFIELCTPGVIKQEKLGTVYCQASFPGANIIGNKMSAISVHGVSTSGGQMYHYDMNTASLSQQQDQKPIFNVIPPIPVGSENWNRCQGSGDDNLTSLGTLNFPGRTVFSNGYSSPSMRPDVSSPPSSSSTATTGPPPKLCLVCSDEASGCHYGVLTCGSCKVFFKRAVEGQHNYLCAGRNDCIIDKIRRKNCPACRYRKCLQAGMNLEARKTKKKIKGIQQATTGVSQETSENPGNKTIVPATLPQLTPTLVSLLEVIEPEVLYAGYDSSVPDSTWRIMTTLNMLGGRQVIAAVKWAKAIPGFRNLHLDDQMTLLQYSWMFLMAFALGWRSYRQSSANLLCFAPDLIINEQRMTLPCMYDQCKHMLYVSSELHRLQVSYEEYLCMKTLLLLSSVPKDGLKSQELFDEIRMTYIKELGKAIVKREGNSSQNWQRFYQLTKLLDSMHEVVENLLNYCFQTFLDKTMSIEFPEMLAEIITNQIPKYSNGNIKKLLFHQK
Cytochrome P450 3A4 (Homo sapiens), sequence (P08684 whole entry, looked up): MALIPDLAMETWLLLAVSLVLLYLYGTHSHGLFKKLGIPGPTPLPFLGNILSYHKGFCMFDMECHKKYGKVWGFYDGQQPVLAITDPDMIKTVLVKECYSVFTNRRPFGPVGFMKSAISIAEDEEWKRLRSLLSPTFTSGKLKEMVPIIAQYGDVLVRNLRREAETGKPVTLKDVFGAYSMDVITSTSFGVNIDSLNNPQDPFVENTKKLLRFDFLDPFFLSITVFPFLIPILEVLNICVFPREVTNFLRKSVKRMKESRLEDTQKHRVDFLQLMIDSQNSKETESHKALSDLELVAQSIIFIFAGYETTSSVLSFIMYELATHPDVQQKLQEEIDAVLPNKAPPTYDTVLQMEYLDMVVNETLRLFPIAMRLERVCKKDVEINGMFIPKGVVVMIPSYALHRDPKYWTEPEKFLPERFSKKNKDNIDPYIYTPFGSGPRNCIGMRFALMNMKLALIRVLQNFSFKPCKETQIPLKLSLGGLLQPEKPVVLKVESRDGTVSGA
Cytochrome P450 2C19 (Homo sapiens), sequence (P33261 whole entry, looked up): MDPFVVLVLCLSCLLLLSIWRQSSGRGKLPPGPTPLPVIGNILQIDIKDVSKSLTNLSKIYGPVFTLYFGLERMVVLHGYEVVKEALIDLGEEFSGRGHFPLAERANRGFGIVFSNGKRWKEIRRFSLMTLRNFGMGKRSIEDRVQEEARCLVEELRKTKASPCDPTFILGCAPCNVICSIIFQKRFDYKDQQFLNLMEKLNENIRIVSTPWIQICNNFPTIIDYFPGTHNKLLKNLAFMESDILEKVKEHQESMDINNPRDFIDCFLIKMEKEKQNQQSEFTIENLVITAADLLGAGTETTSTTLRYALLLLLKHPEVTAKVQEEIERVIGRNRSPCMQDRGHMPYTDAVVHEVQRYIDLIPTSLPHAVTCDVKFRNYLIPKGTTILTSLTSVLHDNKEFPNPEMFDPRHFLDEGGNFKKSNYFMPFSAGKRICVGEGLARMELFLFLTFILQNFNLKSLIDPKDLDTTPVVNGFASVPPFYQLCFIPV

Structure (SMILES): N#Cc1cccc(-c2nc3cnc(N4CCOCC4)nc3n(Cc3ccc(F)cc3)c2=O)c1
- Potency [1]: > 11.4 µM
- activity change, negative = inhibition [2]: -7.31%
- activity change, negative = inhibition [3]: 27.2%
- Potency [4]: > 9.22 µM
- Potency [5]: > 46 µM
- Potency [6]: inactive
- Potency [7]: inactive
- Potency [8]: inactive
- Potency [9]: inactive
- Potency [10]: inactive
- Potency [11]: inactive
- Potency [12]: inactive
- outcome [13]: inactive

Structure (SMILES): CCNc1ncc2nc(-c3ccc(Cl)cc3)c(=O)n(Cc3ccc(F)cc3)c2n1
- Potency [1]: > 11.4 µM
- Potency [14]: 12.6 µM (active)
- activity change, negative = inhibition [3]: -1.59%
- Potency [4]: > 9.22 µM
- Potency [5]: > 46 µM
- Potency [6]: inactive
- Potency [15]: inactive
- Potency [16]: inactive
- Potency [17]: 0.1 µM (active)
- Potency [9]: inactive
- Potency [10]: inactive
- Potency [11]: inactive
- Potency [12]: inactive
- outcome [13]: inactive

Structure (SMILES): CN(C)c1ccc(-c2nc(NCCc3cnc[nH]3)c3ccccc3n2)cc1
- Potency [1]: 6.71 µM (active)
- activity change, negative = inhibition [2]: 0.922%
- activity, negative = inhibition [18]: 15.6%
- Potency [4]: > 46 µM
- Potency [5]: > 46 µM
- Potency [6]: inactive
- Potency [7]: inactive
- Potency [15]: 2.51 µM (active)
- Potency [19]: inactive
- Potency [20]: 7.94 µM (active)
- Potency [16]: 1.58 µM (active)
- Potency [9]: 28.2 µM (active)
- Potency [10]: 22.4 µM (active)
- Potency [11]: inactive
- Potency [12]: inactive
- outcome [13]: inactive

Structure (SMILES): N#CCCn1c(=O)c(-c2cccs2)nc2cnc(Nc3ccccc3)nc21
- Potency [1]: > 11.4 µM
- Potency [14]: 5.01 µM (active)
- activity change, negative = inhibition [3]: -22.7%
- activity, negative = inhibition [18]: -25%
- Potency [4]: > 9.22 µM
- Potency [5]: > 46 µM
- Potency [6]: inactive
- Potency [7]: inactive
- Potency [19]: inactive
- Potency [9]: inactive
- Potency [10]: inactive
- Potency [11]: inactive
- Potency [12]: inactive
- outcome [13]: inactive

Structure (SMILES): COc1cccc(Cn2c(=O)c(-c3cn(C)c4ccccc34)nc3cnc(OC)nc32)c1
- Potency [1]: > 11.4 µM
- Potency [14]: 15.8 µM (active)
- activity change, negative = inhibition [3]: 1.88%
- Potency [4]: > 9.22 µM
- Potency [5]: > 46 µM
- Potency [6]: inactive
- Potency [7]: inactive
- Potency [15]: 7.94 µM (active)
- Potency [19]: inactive
- Potency [9]: inactive
- Potency [10]: inactive
- Potency [11]: inactive
- Potency [12]: inactive
- outcome [13]: inactive

Structure (SMILES): COc1cccc(Cn2c(=O)c(-c3cccs3)nc3cnc(N4CCOCC4)nc32)c1
- Potency [1]: > 11.4 µM
- activity change, negative = inhibition [2]: 21.6%
- activity change, negative = inhibition [3]: 5.78%
- Potency [4]: > 9.22 µM
- Potency [5]: > 46 µM
- Potency [7]: inactive
- Potency [9]: inactive
- Potency [10]: inactive
- Potency [11]: inactive
- Potency [12]: inactive
- outcome [13]: inactive
